Lmaj promast: Leishmania major promastigote growth inhibition; inhibition, % at 10 µM; Leishmania major promastigotes, resazurin fluorescence viability; AID 1063; hit rate 9% among 200,000; in the data active = inhibition above about 50%;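 also: promastigotes grown with compound for 44 hours at 28 °C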
WT yeast gro inh: growth inhibition of WT yeast, mitochondrial fusion screen; inhibition, % at 10 µM; mitochondrial fusion phenotypic screen, WT strain; AID 1362; hit rate 2.1% among 190,000; in the data active = inhibition above about 58%; tested in S. cerevisiae
CHOP inh: blocks CHOP induction under ER stress; hit rate 3.8% among 220,000; AID 2732; CHO-K1 CHOP-promoter luciferase, tunicamycin-induced, 15-18 h; inhibition, % at 10 µM;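 active = compounds that reduced the stress-induced luciferase reporter signal by more than about 70% of percent inhibition, limit read from the data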;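 also: 0% = tunicamycin plus vehicle and 100% = wells without tunicamycin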
Arbovirus anti: antivirals against arbovirus infection | hit rate 0.37% among 200,000 | inhibition, % at 10 µM | arbovirus infection cell-based antiviral screen | AID 1251; in the data active = inhibition above about 30%
Numbers without * were called inactive; / = not tested or not shown. Most compounds without a hit are left out; they make up all but 12% or so of the library.

SMILES | Lmaj promast | WT yeast gro inh | CHOP inh | Arbovirus anti
Cc1cc(-c2csc(N)n2)c(C)n1CCC(C)C | -1.9 | 16.4 | 79.3* | -3.0
CCOc1ccccc1NC(=O)C(OC(=O)C1CC1)c1ccccc1 (configuration not stated) | / | / | 13.9 | /
CCOC(=O)c1cccc(NC(=O)C2(S(=O)(=O)c3ccc(Cl)cc3)CC2)c1 | 4.3 | -9.7 | 10.3 | -0.8
COc1ccc(S(=O)(=O)Nc2cc3c(cc2C(C)=O)OCO3)cc1 | -6.6 | 8.6 | 1.7 | -22.8
Brc1cccc(CNc2nc3ccccc3n2CCN2CCOCC2)c1 | 49.0 | 19.0 | 1.3 | 6.6
COc1ccc2c3c(cccc13)OCC2=O | -3.2 | -17.0 | -11.3 | 3.7
CCC(C)(C)NC(=O)CN(C(=O)c1snc(C(N)=O)c1N)c1ccc2nc(C)sc2c1 | 4.7 | 4.6 | -9.2 | 3.4
Cc1c([N+](=O)[O-])c(C/C=N/O)nn1C | / | / | 15.7 | /
Cc1ccc(NC(=O)C2CC(=O)N/C(=N/N=C/c3ccco3)S2)cc1C (configuration not stated) | -2.8 | 10.8 | 25.1 | -5.8
O=C(N/N=C/c1cc([N+](=O)[O-])ccc1O)C1C2CCCCC21 (configuration not stated) | 92.2* | -18.3 | -2.4 | -14.8
CCOc1ccc(NC(=O)Cn2sc3nc(C)cc(C)c3c2=O)cc1 | / | / | 25.3 | /
CC(=O)c1cnc2n(c1=O)CCS2 | 1.7 | -8.4 | 24.0 | 6.4
O=C(NC1CC1)c1cc(=O)c2ccccc2o1 | -2.2 | -2.8 | 14.7 | 4.7
Nc1cnn(Cc2ccc(F)cc2)c1 | 14.8 | -10.3 | 24.3 | -11.3
O=C(Nc1cc(Sc2nc3ccccc3s2)cc([N+](=O)[O-])c1)c1cccc(F)c1F | 73.2* | 22.2 | 59.2 | 12.1
Nc1ccc(Cc2ccc(N)c(O)c2)cc1O | 98.9* | 4.3 | -8.0 | 5.5
O=C(CCN1CCc2ccccc21)c1ccc2c(c1)OCCO2 | 5.6 | 9.6 | -8.6 | -2.0
Cc1ccc(C(OCC(C)(C)C[N+](C)(C)C)c2ccccc2)cc1 (configuration not stated) | 100.0* | 12.4 | 6.5 | -1.1
CC1Cc2ccccc2N1C(=O)CSc1nnc(Cn2nnc3ccccc32)n1C (configuration not stated) | 0.3 | -2.0 | 72.4* | 4.5
CC1C(c2ccccc2)N(C)C(c2ccccc2)CC1(O)c1ccc(F)cc1 (configuration not stated) | 49.1 | 68.6* | 84.8* | -29.4
O=C(NC1CC2CCCC(C1)N2Cc1ccco1)NC12CC3CC(CC(C3)C1)C2 (configuration not stated) | 89.1* | -8.2 | 27.8 | -1.1
COc1ccc(/C=N/NC(=O)c2c(C)nc3ccc(Br)cn23)cc1OC | / | / | 2.7 | /
CSc1nc(Sc2cccc(Cl)c2)c2ccccc2n1 | -4.3 | 58.5* | -16.4 | -6.7
Cc1ccccc1NC(=O)c1ccc([N+](=O)[O-])o1 | 69.2* | 0.7 | 66.1 | -28.9
Cn1cnc([N+](=O)[O-])c1Oc1cccc2ccccc12 | 73.2* | 2.4 | 67.0 | -28.6
SMILES | Lmaj promast | WT yeast gro inh | CHOP inh | Arbovirus anti
Cn1c(C(=O)NCCN2CCCCCC2)cc2c(=O)n(C)c3ccccc3c21 | 69.7* | 9.3 | 24.0 | -3.0
COc1ccccc1OCCCOc1c(C)cc(C)cc1Br | 36.9 | 6.9 | 41.1 | -1.2
O=C(c1ccc(Cl)cc1)c1c[nH]c(C(=O)NNc2ccccc2)c1 | 44.9 | 11.3 | -13.8 | -26.9
C=CCn1c(=S)[nH]c2scc(-c3ccc(C)o3)c2c1=O | 0.4 | 65.3* | -21.4 | 29.8
COc1cccc(OC)c1OCC(C)CNCC1CCCO1 (configuration not stated) | 84.9* | -20.3 | 20.4 | 7.0
CN1/C(=C\C=[N+](C)c2ccccc2)C(C)(C)c2ccccc21 | 100.2* | 33.3 | 37.0 | 13.5
Clc1ccccc1CNc1ncnc2nc[nH]c12 | -8.0 | -4.5 | 18.1 | -4.0
O=C(Nc1ccc(Cl)c(Cl)c1)N1CCC(N2CCCCC2)CC1 | 91.0* | 0.3 | -2.4 | -34.6
Cc1nn(C)cc1S(=O)(=O)N1CCN(Cc2cccc(Cl)c2)CC1 | 11.0 | -2.5 | 22.2 | -5.8
O=C(N/N=C\c1ccccn1)C1COc2cc3ccccc3cc2O1 (configuration not stated) | -1.4 | 16.7 | 71.9* | -14.4
FC(F)(F)c1ccccc1CN1CCN(C2CCCCCC2)CC1 | 97.2* | 19.3 | -3.1 | 9.6
O=C(c1cnc(-c2ccc(Cl)cc2)s1)c1ccc(Cl)cc1Cl | -3.9 | 73.1* | 31.9 | -7.1
CCCn1c(N)c(C(=O)CSc2nnnn2-c2ccc(O)cc2)c(=O)n(C)c1=O | -3.6 | 1.9 | 68.7 | -1.3
CCOC(=O)N1CCN(CCC(=O)Nc2ccccc2OC)CC1 | -2.9 | 10.0 | 12.3 | 2.1
OC(COCC1COc2ccccc2O1)CN1CCN(c2ccccn2)CC1 (configuration not stated) | 70.4* | -0.2 | 29.5 | 0.0
COc1ccc(C(C[N+](=O)[O-])c2c(C)[nH]c3ccccc23)cc1OC (configuration not stated) | 15.7 | -5.8 | 9.8 | 1.7
CCCCOc1ccc(C(=O)N2CCC(C)CC2)cc1 | -6.0 | 6.7 | 66.6 | 0.8
COc1ccc(C(=O)Nc2c3c(nn2-c2cccc(Cl)c2)CS(=O)C3)cc1 (configuration not stated) | 97.6* | -11.8 | 42.0 | 4.1
CN1CCN(NC(=O)CN2C(=O)/C(=C/c3ccccc3Cl)SC2=S)CC1 | 47.5 | 4.3 | -0.2 | -4.8
CC1(C)CC(=O)C(C=Nc2ccc(Cl)cn2)=C(O)C1 | -8.3 | 1.8 | 5.0 | -4.3
CC(C)C(c1nnnn1Cc1ccccc1)N(Cc1ccco1)Cc1cccs1 (configuration not stated) | 21.5 | 50.7 | 30.9 | -18.7
Cc1cc(C2(c3ccc(O)c(C)c3)OC(=O)c3ccccc32)ccc1O | -11.9 | -1.0 | -5.3 | -31.7
CCCCOc1ccc(C(=O)C(CN2CCOCC2)c2ccccc2)cc1 (configuration not stated) | 100.5* | 18.9 | / | -34.4
CCOc1ccc(NC(=S)N(Cc2ccc(N(C)C)cc2)Cc2ccco2)cc1 | 16.5 | 59.0* | 37.0 | -6.5
Oc1ccccc1Oc1c(F)c(F)nc(N2CCCC2)c1F | 11.8 | 35.1 | 93.5* | -0.9
COc1cccc(CN(C)CC(=O)Nc2cccc(S(N)(=O)=O)c2)c1OC | 87.9* | -25.0 | 1.9 | 0.4
O=C(CN(C(=O)c1ccccc1Cl)C1CCCCC1)Nc1ccc(Cl)c([N+](=O)[O-])c1 | 80.1* | 16.2 | 28.4 | -5.1
Cc1cccc(C(=O)N/C(=C\c2ccc(C)o2)C(=O)O)c1 | / | / | -2.4 | /

High-throughput results deposited in PubChem by several laboratories.
